# Measurements taken from publication PMC4336329 (PLoS ONE, 2015).
# Out of some 310,000 compounds screened, about 14,000 (4.5%) showed an effect of 50% or more. Effects have a minus sign here. The full list was thinned out, with strong results kept by preference.
# Target: human ether-à-go-go-related gene (hERG) potassium channel (human, UniProt Q12809)
# Assay: primary screen, population patch clamp on CHO cells stably expressing hERG; higher = less effect of the substance
# 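Further: peak tail current of the secondary pulse compared with the same well before compound.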
# human ether-à-go-go-related gene (hERG) potassium channel, sequence (Q12809 whole entry, looked up): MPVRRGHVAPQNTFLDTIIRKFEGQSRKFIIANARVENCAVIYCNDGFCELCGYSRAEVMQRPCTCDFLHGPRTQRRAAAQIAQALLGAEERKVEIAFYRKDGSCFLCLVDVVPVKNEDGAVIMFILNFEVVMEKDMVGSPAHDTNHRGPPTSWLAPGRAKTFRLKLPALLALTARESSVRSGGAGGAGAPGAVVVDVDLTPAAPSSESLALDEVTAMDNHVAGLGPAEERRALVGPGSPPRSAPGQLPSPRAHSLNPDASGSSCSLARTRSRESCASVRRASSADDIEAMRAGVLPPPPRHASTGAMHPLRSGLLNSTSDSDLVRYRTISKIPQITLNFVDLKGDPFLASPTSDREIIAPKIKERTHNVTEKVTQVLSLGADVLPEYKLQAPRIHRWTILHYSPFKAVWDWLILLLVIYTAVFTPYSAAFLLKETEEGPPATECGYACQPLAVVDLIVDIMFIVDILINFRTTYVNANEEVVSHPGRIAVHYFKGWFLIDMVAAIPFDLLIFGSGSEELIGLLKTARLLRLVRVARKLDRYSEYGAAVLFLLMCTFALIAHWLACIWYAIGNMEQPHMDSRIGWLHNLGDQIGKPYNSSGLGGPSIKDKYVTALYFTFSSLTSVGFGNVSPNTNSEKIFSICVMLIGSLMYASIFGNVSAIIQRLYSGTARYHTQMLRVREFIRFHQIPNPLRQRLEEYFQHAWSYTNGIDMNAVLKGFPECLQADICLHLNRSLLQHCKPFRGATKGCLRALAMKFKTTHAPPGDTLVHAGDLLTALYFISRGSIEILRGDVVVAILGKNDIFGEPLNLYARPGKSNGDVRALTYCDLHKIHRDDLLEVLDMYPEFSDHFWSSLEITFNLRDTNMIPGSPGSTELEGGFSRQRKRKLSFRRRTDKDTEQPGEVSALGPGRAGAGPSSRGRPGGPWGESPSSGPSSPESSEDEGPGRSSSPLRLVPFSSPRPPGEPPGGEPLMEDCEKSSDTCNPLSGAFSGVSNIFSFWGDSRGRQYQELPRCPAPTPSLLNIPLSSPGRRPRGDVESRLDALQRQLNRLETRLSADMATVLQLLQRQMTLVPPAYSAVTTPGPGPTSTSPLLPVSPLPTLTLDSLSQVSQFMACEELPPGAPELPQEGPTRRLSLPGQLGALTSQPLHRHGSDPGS
row,Compound,"hERG current change (%, negative = inhibition) at 10uM [%]"
1,O=C(NC1CCCC1)C(c1ccncc1)N(C(=O)c1csnn1)c1cccc(F)c1 (centres unmarked),17.2
2,COc1ccc(N2CCN(CC(=O)c3ccc(Cl)cc3)CC2)cc1,10.5
3,O=[N+]([O-])/C=C/c1cn(Cc2ccc(Cl)cc2)c2ccccc12,2.65
4,COc1cc(OC)c(CN2CCCCCCC2)cc1Br,-22.4
5,CCOC(=O)c1sc2ncnc(N3CCN(C(=O)OCC)CC3)c2c1C,-53.4
6,CCN1CCc2c(sc(NC(=O)C3CCCCC3)c2C(=O)OC)C1.Cl,-17.4
7,O=C1CCN(Cc2ccccc2)CCN1[C@H](CSc1ccccc1)Cc1ccccc1,-72.1
8,COc1ccc(C(CNC(=O)c2cc3c(s2)CCC(C)C3)N2CCCC2)cc1 (centres unmarked),-57.7
9,CCOC(=O)c1sc(NC(=O)CCN2CCN(C)CC2)c(C(=O)OCC)c1C,-79
10,COC(=O)c1ccccc1NC(=O)COc1ccc(S(=O)(=O)N2CCCC2)cc1C,8.37
11,COc1ccccc1C(=O)NC(CCSC)C(=O)NNC(=O)C(C)Oc1ccccc1F (centres unmarked),0.592
12,OC(COCc1ccco1)CN1CCN(C(c2ccccc2)c2ccccc2)CC1 (centres unmarked),-73.4
13,O=C(CN(C(=O)c1csnn1)c1ccc(Cl)cc1)NCCc1ccccc1,-5.16
14,CCN(CC)CCN(C(=O)CCS(=O)(=O)c1ccccc1)c1nc2cc3c(cc2s1)OCO3.Cl,-20.6
15,CC(C)Nc1ccc(Cl)cc1[N+](=O)[O-],14.3
16,CC(C)n1c(N2CCN(C(=O)c3cccs3)CC2)nc2ccccc21,-49.2
17,COCc1[nH]nc2c1C(c1c(F)cccc1Cl)C(C#N)=C(N)O2 (centres unmarked),-3.01
18,O=c1[nH]c(=O)n(Cc2ccco2)c(O)c1C=NC1CCN(Cc2ccccc2)CC1,-59.2
19,Cc1ccc(C)c2[nH]c(=O)c(C(c3nnnn3CCc3ccccc3)N3CCOCC3)cc12 (centres unmarked),-59.4
20,Cc1cccnc1NC(=O)CNC(=O)COc1ccccc1,6.69
21,Cc1cc(=O)oc2cc(OCc3cc4c(cc3Cl)OCO4)ccc12,8.74
22,COc1ccc(OCC(O)Cn2c(Br)nc3c2c(=O)[nH]c(=O)n3C)cc1 (centres unmarked),-12.6
23,COc1ccc(Nc2ncnc3ccccc23)c(OC)c1.Cl,-10.2

row,Compound,"hERG current change (%, negative = inhibition) at 10uM [%]"
1,C/C(=N/NC(=O)c1cccs1)c1c(C)[nH]n(-c2nc3ccccc3s2)c1=O,7.38
2,CCCCNC(=O)CCn1nc(-c2ccccc2)ccc1=O,-40
3,CSCC[C@H](NC(=O)OC(C)(C)C)c1nnc(SCc2cccc(F)c2)o1,-30.3
4,CN1CCN(c2ccccc2NC(=O)c2ccccc2F)CC1,-70.8
5,CN1CCN(C(=O)/C(=C/c2ccccc2Cl)NC(=O)c2ccccc2)CC1,-10.8
6,O=C(/C=C/c1ccco1)NCCCN1CCN(CCCNC(=O)/C=C/c2ccco2)CC1,-43.5
7,COC(=O)C(C)N=Cc1ccccc1 (centres unmarked),12.9
8,COc1ccc(C)cc1NC(=O)CN1CCN(S(=O)(=O)c2ccc(F)cc2)CC1,7.19
9,FC(F)Oc1ccc(-c2c[n+]3c(n2-c2ccccc2)CCCCC3)cc1,-70.3
10,Br.CCCCn1c(=N)n(CC(=O)c2ccco2)c2ccccc21,-41.8
11,COc1ccc(N2CCN(CC(O)COc3c(OC)cccc3OC)CC2)cc1.Cl (centres unmarked),-35.3
12,Cc1ccc(NC(=O)NCc2ccc3c(c2)OCO3)cc1,5.69
13,CCn1c(SCc2ccc(C(=O)Nc3nccs3)cc2)nnc1-c1ccc(NC(C)=O)cc1,1.21
14,O=C(NC(=S)N1CCN(c2ccc(Cl)cc2[N+](=O)[O-])CC1)c1cccs1,-30
15,O=C1N(C2CCCC2)C[C@@H]2C[C@@H](c3cn[nH]c3-c3ccc(Cl)cc3)N3CCC[C@@]123,-37.8
16,COc1ccccc1/C=C1\SC(=S)N(CCC(=O)NCCCn2ccnc2)C1=O,-44.7
17,CCc1cccc(CC)c1NC(=O)C1CN(S(=O)(=O)c2ccccc2)CCN1S(=O)(=O)c1ccccc1 (centres unmarked),9.16
18,Cc1nn(S(=O)(=O)c2ccccc2)c(C)c1Sc1ccc([N+](=O)[O-])cc1,-6.26
19,COc1ccc(CCNC(=O)c2cc3c(=O)n4cccc(C)c4nc3n(CC3CCCO3)c2=N)cc1 (centres unmarked),-75.2
20,Cc1ccc(NC(=O)c2ccccc2N2C(=O)C3C4C=CC(C5CC45)C3C2=O)cc1C (centres unmarked),2.91
21,Cn1c(=Nc2ccc(N3CCOCC3)cc2)ccc2ccccc21,-47.5
22,CCOC(=O)c1c(C)[nH]c(C(=O)COC(=O)c2ccccn2)c1C,-17
23,O=C(O)CNC1=NCCCCC1,0.366

row,Compound,"hERG current change (%, negative = inhibition) at 10uM [%]"
1,Cc1ccc(S(=O)(=O)N2CCCCC2)cc1NC(=O)CCc1nc2ccccc2c(=O)[nH]1,-24.3
2,CCCCn1c(N)c(N(CC(C)C)C(=O)CCCc2cccs2)c(=O)[nH]c1=O,-9.44
3,COc1ccc(OCC(O)CN2CCCCCC2)cc1 (centres unmarked),9.18
4,Fc1cccc2sc(Nc3nnc(-c4ccccc4)o3)nc12,20.5
5,O=C(Nc1ccc(N2CCN(C(=O)c3ccco3)CC2)c(Cl)c1)c1cccnc1,-16.8
6,OCC1(Cc2ccc(F)cc2)CCCN(CCc2ccccc2)C1 (centres unmarked),-45.5
7,c1ccc(Cn2c(CN3CCCC3)nc3ccccc32)cc1,-64.6
8,CCCCCn1c(CN2CCN(Cc3ccccc3)CC2)nc2c1c(=O)n(C)c(=O)n2C,-68
9,O=C(/C=C/c1ccco1)Nc1ccc(Oc2ccccc2)cc1,-5.74
10,COc1cccc(N2CCN(C(=O)C3CCC(=O)N(C4CCCCCC4)C3)CC2)c1 (centres unmarked),-32.8
11,CC(=O)Nc1ccc(S(=O)(=O)N2CCCN(S(=O)(=O)c3ccc(NC(C)=O)cc3)CC2)cc1,-0.406
12,Cc1ccc(C(O)(C(=O)NNS(=O)(=O)c2ccc(C)cc2)c2ccc(C)cc2)cc1,-5.55
13,COc1cccc(C(=O)N2CCN(C(=O)Cc3ccccc3)CC2)c1.O=C(O)C(=O)O,-0.00122
14,COc1ccc(Br)cc1CN1CCCC(C(=O)N2CCCCCC2)C1.O=C(O)C(=O)O (centres unmarked),-62.4
15,NS(=O)(=O)c1ccc(CCNC(=O)C2CCCN(S(=O)(=O)c3cccnc3)C2)cc1 (centres unmarked),-4.22
16,COc1ccc(CCNC(=O)C2CCN(S(=O)(=O)N3CCC4(CC3)OCCO4)CC2)cc1OC,1.93
17,NC(=O)c1ccc[n+](CC(=O)c2cccc([N+](=O)[O-])c2)c1.[Br-],16.9
18,CCOC(=O)c1c(NC(=S)N2CCCCC2)sc2c1CCN(C(=O)OCC)C2,-1.16
19,Cc1cccc(CCNCc2cc3ccc(C)cc3[nH]c2=O)c1,-77.3
20,CCOC(=O)c1sc(NC(=O)CCN2CC(C)OC(C)C2)c(C(=O)OCC)c1C.O=C(O)C(=O)O (centres unmarked),13.9
21,CCC(=O)NCc1ccc(-c2nc3ncccc3o2)cc1,13
22,COC(=O)c1sccc1NC(=O)CC1NCCNC1=O (centres unmarked),0.0435
23,CCn1c(=O)cc(OCC(=O)NCCC(C)C)c2ccccc21,0.0582

row,Compound,"hERG current change (%, negative = inhibition) at 10uM [%]"
1,O=C(Nc1ccccc1)/C(=C/c1cccnc1)NC(=O)c1ccccc1,2.08
2,Cc1cc(C)cc(NC(=O)CCn2ccnc2)c1,3.41
3,O=C1CN(C(=O)CN2CCCC2)C(c2ccccc2)c2cc(Br)ccc2N1 (centres unmarked),-46.6
4,CC(=O)Nc1ccc2c(CSc3nnc(-c4cccnc4)n3-c3ccc(C)cc3C)cc(=O)oc2c1,-17.8
5,CCCN(Cc1nnc(-c2ccccc2Cl)o1)C(=O)c1cc([N+](=O)[O-])cc([N+](=O)[O-])c1,-55.1
6,Cc1cccc(N(CC(=O)N/N=C/c2ccc(OCC(=O)NCc3ccco3)cc2)S(C)(=O)=O)c1C,4.14
7,Cc1ccc(OCC(=O)Nc2ccc3c(c2)nc(CCN2CCCCC2)n3C)cc1,-82.3
8,CCN(CC)Cc1cc(C(=O)O)c(C)o1,19.4
9,O=C(NCCc1ccccn1)C1CCCN(S(=O)(=O)Cc2ccccc2)C1 (centres unmarked),9.26
10,Cc1nn(C(=O)c2ccco2)c(C)c1Sc1ccc(Br)cc1,-4.64
11,CCN(CC(=O)Nc1ccc2c(c1)OCCO2)Cc1nc2cc(Cl)ccc2c(=O)[nH]1,-29
12,CCOC(=O)C/C(C)=N\Nc1ccc([N+](=O)[O-])cc1[N+](=O)[O-],-40.2
13,Cc1nn(Cc2ccccc2)c(C)c1C(=O)N1CCN(CC(=O)Nc2ccc(F)cc2)CC1,-62.6
14,O=C(CN1CCN(C(=O)c2ccco2)CC1)Nc1ccc(F)cc1F,-49.6
15,CC(C)COC(=O)c1ccc(NC(=O)C2C3CCC(C3)C2C(=O)O)cc1 (centres unmarked),7.41
16,NC(=O)CCCC1=NS(=O)(=O)c2ccccc2N1,11.5
17,Cc1ccc(C(=O)OC2CCN(c3ccc([N+](=O)[O-])cc3)CC2)cc1,-1.78
18,COCC(C)NC(=O)CCc1nnc(C2(c3ccc(Cl)cc3)CCC2)o1 (centres unmarked),5.14
19,Cc1ccc(CNC(=O)C23CN(Cc4ccccc4)CC2C(c2ccc([N+](=O)[O-])cc2)=NO3)o1 (centres unmarked),-49.6
20,COc1ccc(/C=N/NC(=S)NCC2CCCO2)cc1 (centres unmarked),6.97
